Experimental data published in PubChem BioAssay AID488857 (Sanford-Burnham Center for Chemical Genomics, 2010).
Screen size: about 1,400 compounds; about 560 (40%) were called active.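 Rule for the calls: active = mean inhibition over duplicate tests at 10 µM above 50%; inactive = the rest.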 So high a share suggests a set chosen from earlier hits. The list shows a part of the results.

assay: ASC/caspase-1 reporter retest in S. cerevisiae at one dose, specificity check for NALP1 project (AID 488857); details: S. cerevisiae ASC/Caspase-1, beta-galactosidase luminescence, 24 h; at 10 µM; stronger effect = higher value

inhibition, inactive:
CCCCNC(=O)C(=O)N/N=C/c1cccc(Br)c1 37.1%
Cc1ccsc1/C=N/NC(=O)c1ccco1 48.5%
Cc1cc(/C=C2/SC(=S)N(c3ccc([N+](=O)[O-])cc3)C2=O)c(C)n1-c1cccnc1 37.3%
COC(=O)c1ccccc1NC(=O)N1CCN(C/C=C/c2ccccc2)CC1 42.6%
Cn1cc(S(=O)(=O)N2CCN(c3cccc(C(F)(F)F)c3)CC2)c(=O)n(C)c1=O 33.4%
CC(/C=N/NC(=O)CSc1ccccn1)=C\c1ccc(C(C)C)cc1 39%
Clc1ccc2oc3c(Cl)ncnc3c2c1 29.9%
C/C(=N\NC(=O)Nc1ccccc1)c1ccccc1 41.4%
FC(F)Oc1ccc(/C=N/c2c(-c3ccc(OC(F)F)cc3)nc3n2CCS3)cc1 47.1%
CCC(C(=O)NCc1ccco1)N(C(=O)CNS(=O)(=O)c1ccccc1)c1ccc(OC)cc1 (centres undefined) 32.8%
CN(C)c1ccc(/C=N/NC(=O)c2nnn(-c3nonc3N)c2CN(C)c2ccccc2)cc1 20.1%
COc1ccc2c(c1)C1=NN(/C(C)=C/C(C)=O)C(c3cccc(F)c3)C1CC2 (centres undefined) 47.5%
Cc1ccc(-c2cc(NC(=O)CSc3n[nH]c(N)n3)n(-c3ccccc3)n2)cc1 21.9%
CS(=O)(=O)n1nc(-c2ccc(Cl)cc2)nc1SCc1ccccc1 48%
CC1CCCC(NC(=O)C2CCN(S(=O)(=O)N3CCCCC3)CC2)C1C (centres undefined) 36.5%
Cc1ccc(N2C(=O)c3ccc(C(=O)O)cc3C2=O)cc1C 37.3%
CCCc1cc(C(=O)Nc2ccc(F)cc2F)no1 46.5%
CCCCCCOc1ccc(OC(=O)c2ccncc2)cc1 14.7%
Cc1ccc(S(=O)(=O)NCC(=O)N(CC(=O)NC(C)(C)C)Cc2cccs2)cc1 34.8%
Cc1cccnc1NC(=O)c1ccccc1NC(=O)C(C)(C)C 41.2%
CCOC(=O)c1ccc(N2C(=O)CC(N3CCCC(C)C3)C2=O)cc1 (centres undefined) 49.7%
CCOc1ccccc1C1CC(=O)NC(SCC(=O)Nc2nccs2)=C1C#N (centres undefined) 10.7%
COC(=O)c1sccc1N/N=C(\C)c1ccc(F)c(Cl)c1 36%
O=C(Cn1c(=O)oc2ccccc21)Nc1ccc(Cl)cc1 33.4%
O=C(c1ccccc1)c1c2c(cc3sc4ccccc4[n+]13)-c1cccc3cccc-2c13 46.8%
Clc1ccc(N2CCN(c3cnc4ccccc4n3)CC2)cc1 29.9%
CC(C)(C#CCN1CCCCC1)OCCOC(c1ccccc1)c1ccccc1 30.2%
Cc1ccc(NC(=O)CNc2ccc(OC(C)C)cc2)cc1 39.6%
Cc1cccc(N/C=C/C(=C(C#N)C#N)N(C)C)c1 38.1%
COc1cc(S(=O)(=O)NCc2cccnc2)ccc1F 46.6%
Cc1ccc(Cn2nnnc2CN2CCC(c3nc4ccc(Cl)cc4[nH]3)CC2)cc1 31.4%
COc1cc(CNC2CCCCCCC2)cc(Br)c1OCC#N 32.9%
CC1(C)CC(=O)C2=C(C1)OC(N)=C([N+](=O)[O-])C2c1cccs1 (centres undefined) 39.2%
CC(=O)c1ccc(S(=O)(=O)N2CCCC2)cc1 46.1%
CCN(c1ccccc1)S(=O)(=O)c1cc(NC(=O)Nc2ccccc2C#N)ccc1Cl 30.4%
CCCCNC(=O)COC(=O)c1ccc(Cl)c(S(N)(=O)=O)c1 37.4%
O=C(c1ccccc1-c1ccccc1)N1CCN(c2ccccn2)CC1 35.6%
O=C(C(Cc1ccccc1)n1cccc1)N1CCN(c2ccccc2)CC1 (centres undefined) 49.2%
COC1=C(N)C(=O)c2nc(-c3nc(C(=O)O)c(C)c(-c4ccc(OC)c(OC)c4O)c3N)ccc2C1=O 29.4%

inhibition, active:
CCOC(=O)c1ccc(N2C(=O)C=CC2=O)cc1 82.3%
CCCOc1ccc(OCCSc2ncccn2)cc1 50.8%
COc1cc(/C=C2/CCc3ccccc3C2=O)cc(OC)c1OC 69.8%
Cc1c(Cl)cccc1NC(=O)c1cccc(OC(F)F)c1 68.8%
CCC(=O)c1ccc(OCC(O)CN2CCN(c3cccc(C(F)(F)F)c3)CC2)cc1 (centres undefined) 65.7%
O=c1c(O)c(-c2cccs2)oc2ccccc12 91%
Cc1ccc2nc(N(CCCN(C)C)C(=O)CCc3ccccc3)sc2c1 54.9%
CC(C)(C)c1ccc(/C=C/C(=O)c2ccc(NC3=NCCCS3)cc2)cc1 53.1%
CCNC(=S)SCCOc1ccccc1C 79.3%
COC(=O)Nc1sc2nc(C)cc(C)c2c1-n1cccc1 67.7%
CCN(CC)C1CC(=O)N(c2cccc(C)c2)C1=O (centres undefined) 58%
O=C(Nc1ccc2nc3n(c(=O)c2c1)CCCC3)c1cc([N+](=O)[O-])ccc1F 79.8%
COC(=O)c1ccccc1NC(=O)C1CCCN(S(=O)(=O)c2ccc(OC)cc2)C1 (centres undefined) 76.4%
O=C(N1CCN(c2ccccn2)CC1)C(Cl)(Cl)Cl 63.7%
C#CCN(C)CCCOc1ccc(Cl)cc1Cl 54%
CCC(C(=O)OC)n1cnc2scc(-c3ccc(C)c(C)c3)c2c1=O (centres undefined) 98.5%
COC(=O)c1cc(=O)n(-c2ccccc2)c(=Nc2ccccc2)s1 61.7%
CC1(C)CCSC(/C=C/c2ccccc2)=N1 92%
COC(=O)N/N=C(\C)c1ccc2ccccc2c1OC(F)F 62.3%
O=C(CCl)Nc1cc(-c2ccccc2)nn1-c1ccccc1 78.5%
NC(=S)N/N=C/c1coc2c(ccc3ccccc32)c1=O 58%
CN(C)CCN(C(=O)/C=C/c1cccs1)c1nc2c(F)cc(F)cc2s1 65.1%
CC1CCCCC1NC(=O)/C(C#N)=C/c1ccccc1F (centres undefined) 74.2%
COc1ccccc1OCCN1CSC(=S)N(C)C1 54.5%
COC(=O)Cn1nc(-c2ccccc2)c2ccccc21 99.4%
